According to PubChem BioAssay AID1159580 (chemical genetic matrix, 2015):
Screen size: about 5,500 compounds; about 2,000 (36%) were called active. About 18% were inconclusive and are not listed. Some of the results follow. Values without a mark were called inactive. No stated cut-off is given here; in the data, active means normalized growth mostly below about 0.91 (no sharp cut-off); inconclusive means no clear call, values can overlap the other calls; inactive means mostly above about 0.92.

Assay: chemical genetic growth profiling, strain panel (AID 1159580);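 further: tested at 20 µM; growth read once vehicle control cultures reached saturation at 30 °C; 1 = growth at the plate median or of vehicle wells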
Conditions: S. cerevisiae deletion strains, growth OD

Compound: COc1ccc(C(=O)c2ccccc2)c(O)c1O
- normalized growth (locus YAL013W, strain DEP1, stronger effect = lower value): 0.929
- normalized growth (locus YAL021C, strain ccr4, stronger effect = lower value): 0.981
- normalized growth (locus YAL026C, strain drs2, stronger effect = lower value): 0.973
- normalized growth (locus YAL030W, strain snc1, stronger effect = lower value): 0.974
- normalized growth (locus YBL061C, strain skt5, stronger effect = lower value): 0.973
- normalized growth (locus YBR009C, strain hhf1, stronger effect = lower value): 0.973
- normalized growth (locus YBR021W, strain FUR4, stronger effect = lower value): 0.853
- normalized growth (locus YBR023C, strain chs3, stronger effect = lower value): 0.969
- normalized growth (locus YBR171W, strain sec66, stronger effect = lower value): 0.945
- normalized growth (locus YBR229C, strain ROT2, stronger effect = lower value): 0.999
- normalized growth (locus YBR231C, strain swc5, stronger effect = lower value): 0.962
- normalized growth (locus YBR279W, strain paf1, stronger effect = lower value): 0.957
- normalized growth (locus YCL011C, strain gbp2, stronger effect = lower value): 0.968
- normalized growth (locus YCL016C, strain dcc1, stronger effect = lower value): 0.986
- normalized growth (locus YCL029C, strain bik1, stronger effect = lower value): 0.956
- normalized growth (locus YCL061C, strain MRC1, stronger effect = lower value): 0.968
- normalized growth (locus YCL069W, strain vba3, stronger effect = lower value): 0.986
- normalized growth (locus YCR088W, strain abp1, stronger effect = lower value): 0.981
- normalized growth (locus YDL005C, strain med2, stronger effect = lower value): 0.971
- normalized growth (locus YDL035C, strain GPR1, stronger effect = lower value): 0.974
- normalized growth (locus YDL040C, strain nat1, stronger effect = lower value): 0.985
- normalized growth (locus YDL074C, strain BRE1, stronger effect = lower value): 0.868
- normalized growth (locus YDL101C, strain DUN1, stronger effect = lower value): 0.953
- normalized growth (locus YDL134C, strain PPH21, stronger effect = lower value): 0.904
- normalized growth (locus YDL185W, strain tfp1, stronger effect = lower value): 0.901 (active)
- normalized growth (locus YDL192W, strain arf1, stronger effect = lower value): 0.892 (active)
- normalized growth (locus YDR001C, strain nth1, stronger effect = lower value): 0.975
- normalized growth (locus YDR069C, strain doa4, stronger effect = lower value): 0.939
- normalized growth (locus YDR101C, strain arx1, stronger effect = lower value): 0.983
- normalized growth (locus YDR137W, strain rgp1, stronger effect = lower value): 0.787 (active)
- normalized growth (locus YDR159W, strain sac3, stronger effect = lower value): 0.975
- normalized growth (locus YDR162C, strain NBP2, stronger effect = lower value): 0.947
- normalized growth (locus YDR195W, strain ref2): 1.02
- normalized growth (locus YDR297W, strain sur2, stronger effect = lower value): 0.966
- normalized growth (locus YDR318W, strain mcm21, stronger effect = lower value): 0.933
- normalized growth (locus YDR334W, strain swr1, stronger effect = lower value): 0.951
- normalized growth (locus YDR335W, strain msn5, stronger effect = lower value): 0.97
- normalized growth (locus YDR388W, stronger effect = lower value): 0.962
- normalized growth (locus YDR392W, strain spt3, stronger effect = lower value): 0.851
- normalized growth (locus YDR502C, strain sam2, stronger effect = lower value): 0.9 (active)
- normalized growth (locus YEL003W, strain gim4, stronger effect = lower value): 0.96
- normalized growth (locus YEL037C, strain rad23, stronger effect = lower value): 0.964
- normalized growth (locus YEL061C, strain CIN8 (second series), stronger effect = lower value): 0.974
- normalized growth (locus YEL061C, strain CIN8, stronger effect = lower value): 0.967
- normalized growth (locus YER015W, strain faa2, stronger effect = lower value): 0.965
- normalized growth (locus YER016W, strain bim1, stronger effect = lower value): 0.972
- normalized growth (locus YER110C, stronger effect = lower value): 0.936
- normalized growth (locus YER111C, strain swi4, stronger effect = lower value): 0.97
- normalized growth (locus YER155C, strain BEM2 (second series), stronger effect = lower value): 0.81 (active)
- normalized growth (locus YER155C, strain BEM2, stronger effect = lower value): 1.02
- normalized growth (locus YER167W, strain BCK2, stronger effect = lower value): 0.997
- normalized growth (locus YFR010W, strain ubp6, stronger effect = lower value): 0.937
- normalized growth (locus YGL078C, strain dbp3, stronger effect = lower value): 0.909 (active)
- normalized growth (locus YGL086W, strain mad1, stronger effect = lower value): 0.937
- normalized growth (locus YGL167C, strain pmr1, stronger effect = lower value): 0.955
- normalized growth (locus YGL173C, strain kem1, stronger effect = lower value): 0.948
- normalized growth (locus YGL227W, strain vid30, stronger effect = lower value): 0.99
- normalized growth (locus YGL240W, strain doc1, stronger effect = lower value): 0.92
- normalized growth (locus YGL248W, strain PDE1, stronger effect = lower value): 0.92
- normalized growth (locus YGL253W, strain hxk2, stronger effect = lower value): 0.979
- normalized growth (locus YGR078C, strain PAC10, stronger effect = lower value): 0.891
- normalized growth (locus YGR135W, strain pre9, stronger effect = lower value): 0.846 (active)
- normalized growth (locus YGR252W, strain gcn5, stronger effect = lower value): 0.698 (active)
- normalized growth (locus YHR013C, strain ard1, stronger effect = lower value): 0.941
- normalized growth (locus YHR027C, strain rpn1, stronger effect = lower value): 0.959
- normalized growth (locus YHR030C, strain SLT2, stronger effect = lower value): 0.979
- normalized growth (locus YHR079C, strain IRE1 (second series), stronger effect = lower value): 0.932
- normalized growth (locus YHR094C, strain hxt1, stronger effect = lower value): 0.955
- normalized growth (locus YHR129C, strain ARP1, stronger effect = lower value): 0.927
- normalized growth (locus YHR142W, strain chs7, stronger effect = lower value): 0.939
- normalized growth (locus YHR200W, strain rpn10, stronger effect = lower value): 0.937
- normalized growth (locus YIL066C, strain RNR3, stronger effect = lower value): 0.976
- normalized growth (locus YIL073C, strain SPO22, stronger effect = lower value): 0.897
- normalized growth (locus YIL125W, strain kgd1, stronger effect = lower value): 0.969
- normalized growth (locus YIR030C, strain dcg1, stronger effect = lower value): 0.958
- normalized growth (locus YJL092W, strain hpr5, stronger effect = lower value): 0.967
- normalized growth (locus YJL095W, strain BCK1 (second series), stronger effect = lower value): 0.971
- normalized growth (locus YJL095W, strain BCK1, stronger effect = lower value): 0.724 (active)
- normalized growth (locus YJL115W, strain asf1, stronger effect = lower value): 0.945
- normalized growth (locus YJL129C, strain trk1, stronger effect = lower value): 0.966
- normalized growth (locus YJL134W, strain LCB3, stronger effect = lower value): 0.991
- normalized growth (locus YJL154C, strain vps35, stronger effect = lower value): 0.972
- normalized growth (locus YJL164C, strain tpk1, stronger effect = lower value): 0.96
- normalized growth (locus YJL166W, strain qcr8, stronger effect = lower value): 0.973
- normalized growth (locus YJL168C, strain set2, stronger effect = lower value): 0.96
- normalized growth (locus YJL187C, strain SWE1 (second series), stronger effect = lower value): 0.885
- normalized growth (locus YJL187C, strain SWE1, stronger effect = lower value): 0.971
- normalized growth (locus YJR043C, strain POL32, stronger effect = lower value): 0.942
- normalized growth (locus YKL009W, strain mrt4, stronger effect = lower value): 0.933
- normalized growth (locus YKL068W, stronger effect = lower value): 0.957
- normalized growth (locus YKL085W, strain MDH1 (second series), stronger effect = lower value): 0.963
- normalized growth (locus YKL085W, strain MDH1, stronger effect = lower value): 0.963
- normalized growth (locus YKL160W, strain elf1, stronger effect = lower value): 0.971
- normalized growth (locus YKR001C, strain vps1, stronger effect = lower value): 0.781 (active)
- normalized growth (locus YKR026C, strain gcn3, stronger effect = lower value): 0.964
- normalized growth (locus YKR091W, strain srl3, stronger effect = lower value): 0.978
- normalized growth (locus YLL001W, strain dnm1, stronger effect = lower value): 0.974
- normalized growth (locus YLL026W, stronger effect = lower value): 0.988
- normalized growth (locus YLL041C, strain sdh2, stronger effect = lower value): 0.957
- normalized growth (locus YLR027C, strain aat2, stronger effect = lower value): 0.975
- normalized growth (locus YLR039C, strain RIC1, stronger effect = lower value): 0.788
- normalized growth (locus YLR058C, strain SHM2, stronger effect = lower value): 0.933
- normalized growth (locus YLR102C, strain apc9, stronger effect = lower value): 0.974
- normalized growth (locus YLR221C, strain rsa3, stronger effect = lower value): 0.98
- normalized growth (locus YLR258W, strain gsy2, stronger effect = lower value): 0.97
- normalized growth (locus YLR262C, strain YPT6 (second series), stronger effect = lower value): 0.843 (active)
- normalized growth (locus YLR262C, strain YPT6, stronger effect = lower value): 0.824
- normalized growth (locus YLR268W, strain sec22, stronger effect = lower value): 0.907
- normalized growth (locus YLR320W, strain mms22, stronger effect = lower value): 0.936
- normalized growth (locus YLR330W, strain CHS5, stronger effect = lower value): 0.947
- normalized growth (locus YLR342W, strain FKS1 (second series), stronger effect = lower value): 0.851
- normalized growth (locus YLR342W, strain FKS1, stronger effect = lower value): 0.977
- normalized growth (locus YLR357W, strain rsc2, stronger effect = lower value): 0.885
- normalized growth (locus YLR370C, strain arc18, stronger effect = lower value): 0.975
- normalized growth (locus YLR371W, strain rom2, stronger effect = lower value): 0.948
- normalized growth (locus YLR384C, strain iki3, stronger effect = lower value): 0.968
- normalized growth (locus YLR418C, strain cdc73, stronger effect = lower value): 0.825 (active)
- normalized growth (locus YML016C, strain PPZ1, stronger effect = lower value): 0.979
- normalized growth (locus YML032C, strain rad52, stronger effect = lower value): 0.926
- normalized growth (locus YML120C, strain ndi1, stronger effect = lower value): 0.967
- normalized growth (locus YML124C, strain tub3, stronger effect = lower value): 0.957
- normalized growth (locus YMR058W, strain fet3, stronger effect = lower value): 0.897 (active)
- normalized growth (locus YMR078C, strain ctf18, stronger effect = lower value): 0.931
- normalized growth (locus YMR125W, strain sto1, stronger effect = lower value): 0.97
- normalized growth (locus YMR129W, stronger effect = lower value): 0.973
- normalized growth (locus YMR205C, strain PFK2, stronger effect = lower value): 0.991
- normalized growth (locus YMR223W, strain ubp8, stronger effect = lower value): 0.909
- normalized growth (locus YMR231W, strain pep5, stronger effect = lower value): 0.973
- normalized growth (locus YMR307W, strain GAS1, stronger effect = lower value): 0.983
- normalized growth (locus YNL067W, strain RPL9B, stronger effect = lower value): 0.918
- normalized growth (locus YNL071W, strain lat1, stronger effect = lower value): 0.971
- normalized growth (locus YNL153C, strain GIM3, stronger effect = lower value): 0.906
- normalized growth (locus YNL209W, strain ssb2, stronger effect = lower value): 0.965
- normalized growth (locus YNL233W, strain BNI4, stronger effect = lower value): 0.895
- normalized growth (locus YNL248C, strain rpa49, stronger effect = lower value): 0.984
- normalized growth (locus YNL250W, strain rad50, stronger effect = lower value): 0.9
- normalized growth (locus YNL271C, strain bni1, stronger effect = lower value): 0.908 (active)
- normalized growth (locus YNL298W, strain CLA4, stronger effect = lower value): 0.965
- normalized growth (locus YNL307C, strain MCK1, stronger effect = lower value): 0.906 (active)
- normalized growth (locus YNL322C, strain KRE1 (second series), stronger effect = lower value): 0.978
- normalized growth (locus YNR049C, strain mso1, stronger effect = lower value): 0.983
- normalized growth (locus YNR052C, strain pop2, stronger effect = lower value): 0.896 (active)
- normalized growth (locus YOL006C, strain TOP1, stronger effect = lower value): 0.69
- normalized growth (locus YOL012C, strain htz1): 0.47
- normalized growth (locus YOL147C, strain pex11, stronger effect = lower value): 0.963
- normalized growth (locus YOR001W, strain rrp6, stronger effect = lower value): 0.955
- normalized growth (locus YOR061W, strain CKA2, stronger effect = lower value): 0.989
- normalized growth (locus YOR069W, strain VPS5, stronger effect = lower value): 0.948
- normalized growth (locus YOR070C, strain gyp1, stronger effect = lower value): 0.975
- normalized growth (locus YOR080W, strain dia2, stronger effect = lower value): 0.989
- normalized growth (locus YOR083W, strain WHI5, stronger effect = lower value): 0.953
- normalized growth (locus YOR106W, strain vam3, stronger effect = lower value): 0.932
- normalized growth (locus YOR136W, strain idh2, stronger effect = lower value): 0.952
- normalized growth (locus YOR144C, strain elg1, stronger effect = lower value): 0.971
- normalized growth (locus YOR184W, strain ser1, stronger effect = lower value): 0.996
- normalized growth (locus YOR265W, strain rbl2, stronger effect = lower value): 0.973
- normalized growth (locus YOR270C, strain vph1, stronger effect = lower value): 0.854
- normalized growth (locus YOR290C, strain snf2, stronger effect = lower value): 0.929
- normalized growth (locus YOR316C, strain cot1, stronger effect = lower value): 0.948
- normalized growth (locus YPL051W, strain arl3, stronger effect = lower value): 0.936
- normalized growth (locus YPL078C, strain atp4, stronger effect = lower value): 0.975
- normalized growth (locus YPL106C, strain sse1, stronger effect = lower value): 0.901
- normalized growth (locus YPL240C, strain hsp82, stronger effect = lower value): 0.954
- normalized growth (locus YPL241C, strain CIN2, stronger effect = lower value): 0.977
- normalized growth (locus YPR119W, strain clb2, stronger effect = lower value): 0.947
- normalized growth (locus YPR141C, strain kar3, stronger effect = lower value): 0.923
- normalized growth (locus YPR163C, strain tif3, stronger effect = lower value): 0.813 (active)
- normalized growth (locus YPR167C, strain met16, stronger effect = lower value): 0.919 (active)
- normalized growth (strain wtn01, stronger effect = lower value): 0.971
